Test results from the supplement of paper PMC7411054.
Where a name gives a salt, the structure may show the parent alone.

system: HepG2-GM130-SQSTM1; assay: lowest phenotypically active concentration; higher = less potent; details: treatment time: 24 h
In short: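 Cells from fifteen gene-edited reporter lines (A549, HepG2 and WPMY1) were treated for 24 h at 0.3, 1, 3 or 9 µM and imaged live, four wells per condition. Features were normalised per well to solvent control wells. A condition deviated if ≥3 of 4 wells passed the 95th percentile of control Euclidean distances and was reproducible if its median replicate Pearson correlation beat the 95th percentile of non-replicates; phenotypic activity needed both.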

Going from CC[C@H]1CN2CC[C@H]1C[C@@H]2[C@@H](O)c1ccnc2ccc(OC)cc12 [Hydroquinidine HCl] to COc1ccc(N(C(=O)Oc2c(C)cccc2C)c2ccnc(Nc3ccc(N4CCN(C)CC4)cc3)n2)c(OC)c1, the “lowest phenotypically active concentration” value falls from 9 µM to 3 µM (3-fold).

Compared with C[C@@]1(CO)[C@H](O)CC[C@@]2(C)[C@H]1CC[C@H]1C[C@@H]3C[C@@]12CC[C@]3(O)CO [Aphidicolin], C[C@]12CC[C@H]3[C@@H](CC[C@]4(O)C[C@@H](O)CC[C@]34C=O)[C@@]1(O)CC[C@@H]2C1=CC(=O)OC1 [Strophanthidin] is higher in “lowest phenotypically active concentration” value: no more than 0.3 µM for the first, 1 µM for the second.

First: COC(=O)[C@@]1(O)C[C@H]2O[C@]1(C)n1c3ccccc3c3c4c(c5c6ccccc6n2c5c31)C(=O)NC4
Second: CC(C)[C@@]1(NC(=O)[C@@H]2C[C@@H]3c4cccc5[nH]cc(c45)C[C@H]3N(C)C2)O[C@@]2(O)[C@@H]3CCCN3C(=O)[C@H](Cc3ccccc3)N2C1=O [Dihydroergocristine mesylate]
The “lowest phenotypically active concentration” value of the first is lower: no more than 0.3 µM for the first, 3 µM for the second.

CC[C@@H]1C=CC=CC[C@H](C)[C@@H](O)[C@](C)(O)C(=O)[C@H](C)[C@@H](O)[C@H](C)C(=O)[C@H](C)[C@@H](O)[C@H](C)C=CC(=O)O[C@H]2[C@@H](C)[C@@H](CC1)O[C@@]1(CC[C@@H](C)[C@@H](C[C@H](C)O)O1)[C@@H]2C [Oligomycin A] and C=C1[C@@H](O)C2C=CC[C@H](C)C(=O)[C@](C)(O)C=C[C@@H](OC(C)=O)[C@]23C(=O)N[C@H](Cc2ccccc2)[C@@H]3[C@@H]1C (some centres undefined) [Cytochalasin D] cannot be ordered by “lowest phenotypically active concentration” value: no more than 0.3 µM for the first, no more than 0.3 µM for the second.

In the case of O=c1[nH]c2ccccc2n1C1CCN(CCCC(c2ccc(F)cc2)c2ccc(F)cc2)CC1 [pimozide], the “lowest phenotypically active concentration” value is reported as 3 µM.
